Structures are written as SMILES. Calls of active or inactive are those of the source. Rule for the calls: active = hit-call score of the fitted dose curve at least 0.9, where 1 is the maximum; inactive = score below 0.9.

As a reminder, the AC50 is the concentration giving half of the maximal activity seen.

The assay in a line: ATG_M_61_CIS: Attagene CIS-FACTORIAL HepG2 Assay for M61 Transcription Factor (Internal Marker) (AID 2282937). Particulars: HepG2 Attagene CIS-FACTORIAL M61 internal marker reporter; actives raise or lower the signal. The procedure:
ATG_CIS is a cell-based, multiplexed-readout assay that uses HepG2, a human liver cell line, with measurements taken at 24 hours after chemical dosing in a 24-well plate.ATG_M_61_CIS is one of 52 assay component(s) measured or calculated from the ATG_CIS assay. It is designed to make measurements of mRNA induction, a form of inducible reporter, as detected with fluorescence intensity signals by Reverse transcription polymerase chain reaction (RT-PCR) and Capillary electrophoresis technology.Data from the assay component ATG_M_61_CIS was analyzed into 1 assay endpoint. This assay endpoint, ATG_M_61_CIS, was analyzed with bidirectional fitting relative to DMSO as the negative control and baseline of activity. Using a type of inducible reporter, measures of mRNA for gain or loss-of-signal activity can be used to understand the background control at the transcription factor-level as they relate to the gene . Furthermore, this assay endpoint can be referred to as a secondary readout, because this assay has produced multiple assay endpoints where this one serves a background control function. To generalize the intended target to other relatable targets, this assay endpoint is annotated to the background measurement intended target family, where the subfamily is internal marker.
Human liver HepG2 cells are transiently transfected with multiple reporter transcription units (MRTUs) in 6-well plates using FuGene 6 reagent (Roche; 3 ml FuGene/1 mg DNA). The MRTU constructs are regulated by a cis-regulating element (promoter). […] A major difference between the CIS and TRANS system is that in CIS activities of endogenous TFs are measured, whereas the TRANS assay evaluates changes in activities of exogenous, chimeric NR-Gal4 proteins. […] At the end of 24 hour incubation, total RNA was isolated using TriZol reagent (Invitrogen). The isolated RNA is then reverse-transcribed using oligo(dT) primer and Mo-MLV reverse transcriptase (Invitrogen) with DNAse I (Ambion) treatment for 30 min. The one-tenth of the produced cDNA was amplified by PCR using Taq DNA polymerase (Invitrogen) and two reporter sequence-specific primers. The PCR products were fluorescently labeled by primer extension with 6-arboxyfluorescein (6-FAM) 5'-labeled reporter sequence-specific primer (2 min at 95 C, 20 s at 68 C and 10 min at 72 C) and these products were digested with 5U of HpaI (New England Biolabs) for 2h at 37 C. The fragments were purified using Qiaquick PCR columns (Qiagen), analyzed on an ABI 3130xL genetic analyzer (Applied Biosystems) with peak positions identified by using a set of X-rhodamine (ROX)-labeled MapMarker1000 molecular weight standards (BioVentures). The raw capillary electrophoresis data was processed using Attagraph software (Attagene).
For the compound `CC(=O)Nc1ccc(CC(=O)O)cc1`, the result was inactive. Still for that read-out and setting: to `[Ca+2]` belongs “inactive”; to `CC(C)[C@@H]1CC[C@@H](C)CC1=O`, “inactive”.

On to `CC(C)=CCC[C@](C)(O)[C@@H]1CC=C(C)CC1`, for which the compound was called inactive. The same measure, in the same setting: next, `COc1cc(C=O)ccc1OC(=O)C(C)C`: “inactive”; `COc1c(Cl)c(Cl)c(Cl)c(Cl)c1Cl`: “inactive”. On the same count and under the same terms, next, `CC1=CCC(O)(C(C)C)CC1` (stereo not given): “inactive”. As for `C#C[C@]1(O)CC[C@H]2[C@@H]3CCC4=Cc5oncc5C[C@]4(C)[C@H]3CC[C@@]21C`, the compound was classed as inactive. Still for that read-out and setting: next, `Sc1nc(S)nc(S)n1`: “inactive”; `Cc1ccc(O)c(C(C)(C)C)c1`: “inactive”. Take `O=C(OCc1ccccc1)C(=O)OCc1ccccc1`: the compound was called inactive.

On to `CC(C)(Oc1ccc(CCNC(=O)c2ccc(Cl)cc2)cc1)C(=O)O`, for which the call was inactive. Same read-out and setting: next, `Cc1c(Cl)c(=O)oc2cc(O)ccc12`: “inactive”; `CC(=O)OCCOC(C)=O`: “inactive”. On the same count and under the same terms, next, `COC(C(=O)O)c1ccccc1` (stereo not given): “inactive”. Still for that read-out and setting: next, `C=C(C)C(=O)OCc1ccccc1`: “inactive”; `CC(=O)O[C@]1(C(C)=O)CC[C@H]2[C@@H]3C[C@H](C)C4=CC(=O)CC[C@]4(C)[C@H]3CC[C@@]21C`: “inactive”. `Nc1ccc(S(=O)(=O)O)c(N)c1`: the outcome was inactive.

On to `O=CCCc1ccccc1`, for which the outcome was inactive. The same measure, in the same setting: next, `CCCCC(CC)COC(=O)/C=C\C(=O)OCC(CC)CCCC` (stereo not given): “inactive”; `CC(CCO)CCc1ccccc1` (stereo not given): “inactive”; `CO[Si](CCCn1c(=O)n(CCC[Si](OC)(OC)OC)c(=O)n(CCC[Si](OC)(OC)OC)c1=O)(OC)OC`: “inactive”.

In the case of `Nc1cc(Cl)c(O)c(Cl)c1`, the compound was classed as inactive. Take `CC(CCO)CCCC(C)(C)O` (stereo not given): the call was inactive. The same measure, in the same setting: next, `CCCCCC=CCC(=O)OC`: “inactive”; `CC1=CC(=O)NS(=O)(=O)O1`: “inactive”.

Turning to `CCCOCC(C)O` (stereo not given), the compound was classed as inactive. On the same count and under the same terms, to `CCCCCCCCCCC(CO)CCCCCCCC` (stereo not given) belongs “inactive”; to `CCCCO`, “inactive”. The same measure, in the same setting: to `CCCCCCCCCCCCCCCCCC(=O)OCC(CC)CCCC` (stereo not given) belongs “inactive”; to `CN(C)CCCN`, “inactive”. On the same count and under the same terms, to `CC1CC(OC(=O)c2ccccc2O)CC(C)(C)C1` (stereo not given) belongs “inactive”; to `C=CC(=O)NCOCC(C)C`, “inactive”. Turning to `C=CC(C)(O)CCC=C(C)CCC=C(C)C` (stereo not given), the concentration at half-maximal activity (AC50) is 166 µM (active). As for `COc1nc(C)nc(N)n1`, the call was inactive.

Turning to `C=C(C)C(=O)O[C@H]1C[C@@H]2CC[C@@]1(C)C2(C)C`, the result was inactive. On to `Cc1ccc(C=O)cc1`, for which the compound was classed as inactive. Turning to `CC1(C)[C@H](C(=O)OCc2cccc(Oc3ccccc3)c2)[C@@H]1C=C(Cl)Cl`, the compound was classed as inactive. With `CC(C)C1CCC(O)CC1` (stereo not given), the result was inactive.

Turning to `O=c1oc(=O)c2cc3c(=O)oc(=O)c3cc12`, the compound was classed as inactive.

(Values after PubChem BioAssay (EPA / NIEHS).)
